Reference: PubChem BioAssay
Calls of active or inactive are those of the source. Unless noted, how the calls were made is not given here.

How the values were obtained:
[1] = anti-His antibody binders, primary screen, artefact control for SMM control protein annotation, biochemical, small-molecule microarray, 635 nm fluorescence (AID 1128); conditions: anti-His Alexa647 antibody binding, higher = more signal;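 further: score merges feature fluorescence with signal-to-noise for each printed compound spot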
[2] = system: Human papillomavirus type 1a E7 protein (residues 1-88); assay: HPV1a E7 small-molecule binders, primary screen, biochemical, small-molecule microarray, residues 1-88, 635 nm (AID 1129); conditions: small-molecule microarray binding, fluorescence 635 nm; higher = more signal
[3] = biological target: Focal adhesion kinase 1 (Homo sapiens) (UniProt Q05397); assay: small-molecule microarray binders of FAK, primary screen, biochemical, 635/667 nm fluorescence, BSA, DTT (AID 1130); conditions: PTK2 binding, 635 nm fluorescence, higher = more signal;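 further: composite of spot emission at 667 nm and signal to noise over triplicate slides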
[4] = system: Fibrinogen (Alexa647-labelled); assay: fibrinogen binders on compound microarrays, profiling panel, artefact control for SMM control-protein annotation, biochemical, small-molecule microarray, 635/667 nm fluorescence (AID 1131); conditions: fibrinogen-A647 binding fluorescence, higher = more signal;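 further: z-score merges 667 nm fluorescence with per-spot signal-to-noise over triplicate slides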
[5] = biological target: Follistatin (Homo sapiens) (UniProt P19883); assay: follistatin binders on small-molecule microarrays, primary screen, biochemical, small-molecule microarray, 635/667 nm fluorescence (AID 1132); conditions: FST binding, 635 nm fluorescence, higher = more signal
[6] = biological target: Fibroblast growth factor 2 (Homo sapiens) (UniProt P09038); assay: FGF2 binders on small-molecule microarrays, primary screen, biochemical, small-molecule microarray, 635/667 nm fluorescence (AID 1133); conditions: small-molecule microarray binding, FGF2, fluorescence 635/667; higher = more signal
[7] = mitochondrial membrane potential change in A549 cells, profiling panel, cell-based, JC-1 fluorescence, basal, 24 h, 100 nL (AID 1138); conditions: higher = more signal;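 further: A549 lung adenocarcinoma cells under basal conditions with no added stimulus; test concentration not given here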
[8] = system: Lefty1; assay: Lefty1 binders on small-molecule microarrays, primary screen, biochemical, small-molecule microarray, 635/667 nm fluorescence (AID 1139); conditions: small-molecule microarray binding, fluorescence 635/667; higher = more signal
[9] = system: wheat germ agglutinin (Triticum aestivum), Alexa647-labelled; assay: wheat germ agglutinin binders on compound microarrays, profiling panel, artefact control for SMM control-protein annotation, biochemical, small-molecule microarray, 635/667 nm fluorescence (AID 1140); conditions: WGA-A647 binding, 635 nm fluorescence, higher = more signal;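 further: score merges 667 nm feature emission with signal to noise over triplicate slides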
[10] = biological target: Luciferin 4-monooxygenase (Photinus pyralis) (UniProt P08659); assay: firefly luciferase enzyme inhibitors, primary screen, biochemical, luminescence, purified enzyme, 2006 set (AID 1141); conditions: SteadyGlo luminescence, 30 min, higher = more signal, called active from +8 up or from −8 down;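 further: cell-free assay with purified firefly luciferase at 100 ng per well in PBS; test concentration not given here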
[11] = system: Wnt5a (protein binding on small-molecule microarray); assay: Wnt5a binders on small-molecule microarray, primary screen, biophysical, 635/667 nm fluorescence (AID 1142); conditions: 635 nm fluorescence, higher = more signal;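 further: fluorescence read at 667 nm with signal to noise per printed feature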
[12] = cell viability in Huh7 cells, primary screen, cytotoxicity control for HCV replication inhibitor project, CellTiter-Glo luminescence, basal, 48 h (AID 1143); conditions: Huh7 HCV replicon, higher = more signal, called active from +8 up or from −8 down;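 further: Huh7 hepatoma cells carrying a hepatitis C replication reporter with no stimulus; test concentration not given here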
[13] = P. aeruginosa biofilm formation inhibitors, primary screen, PAO1 strain, BacTiter-Glo luminescence, LB-PBS (AID 1144); conditions: 12 h, higher = more signal
[14] = CREB reporter modulators without forskolin, primary screen, cell-based, PC12, CRE-LacZ reporter, unstimulated (AID 1145); conditions: no forskolin, luminescence, 4.5 h, higher = more signal, called active from +8 up or from −8 down
[15] = CREB reporter modulators under forskolin, primary screen, cell-based, PC12, CRE-LacZ reporter, forskolin-stimulated (AID 1146); conditions: luminescence, 4.5 h, higher = more signal, called active from +8 up or from −8 down;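 further: PC12 cells with 6xCRE LacZ reporter stimulated by forskolin 10 µM; beta-galactosidase reporter signal reflecting CREB driven transcription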
[16] = biological target: Streptavidin (Streptomyces avidinii) (UniProt P22629); assay: streptavidin binders on small-molecule microarray, primary screen, artefact control for SMM compound annotation, biophysical, 635/667 nm fluorescence (AID 1147); conditions: streptavidin binding, higher = more signal;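 further: signal reflects streptavidin binding to arrayed compounds as a control protein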
[17] = small-molecule binders of probe aInhba, primary screen, biochemical, small-molecule microarray, 635/667 nm fluorescence (AID 1148); conditions: higher = more signal;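 further: score merges 667nm spot fluorescence with signal-to-noise for antibody binding to printed compounds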
[18] = biological target: Torsin-1A (Homo sapiens) (UniProt O14656); assay: torsin A binders from cell lysate, primary screen, small-molecule microarray, wild-type, 635/667 nm (AID 1149); conditions: COS7 hTOR1A-WT lysate, 635 nm fluorescence, higher = more signal
[19] = biological target: Torsin-1A (Homo sapiens) (UniProt O14656); assay: small-molecule binders of mutant TOR1A in lysate, primary screen, cell lysate, small-molecule microarray, COS7 lysate, 635/667 nm fluorescence (AID 1150); conditions: COS7 hTOR1A mutant lysate, 635 nm fluorescence, higher = more signal;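 further: score pools 667 nm emission and signal to noise measuring lysate protein binding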
[20] = system: Sonic hedgehog protein (Shh); assay: small-molecule binders of Shh protein, primary screen, biochemical, small-molecule microarray, 635/667 nm fluorescence (AID 1151); conditions: small-molecule microarray binding, 635 nm fluorescence; higher = more signal;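 further: Shh protein binding to compounds spotted on small-molecule microarray slides; score combines spot fluorescence intensity with signal-to-noise across triplicate slides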

Sequence of Follistatin (Homo sapiens) (P19883 whole entry, looked up): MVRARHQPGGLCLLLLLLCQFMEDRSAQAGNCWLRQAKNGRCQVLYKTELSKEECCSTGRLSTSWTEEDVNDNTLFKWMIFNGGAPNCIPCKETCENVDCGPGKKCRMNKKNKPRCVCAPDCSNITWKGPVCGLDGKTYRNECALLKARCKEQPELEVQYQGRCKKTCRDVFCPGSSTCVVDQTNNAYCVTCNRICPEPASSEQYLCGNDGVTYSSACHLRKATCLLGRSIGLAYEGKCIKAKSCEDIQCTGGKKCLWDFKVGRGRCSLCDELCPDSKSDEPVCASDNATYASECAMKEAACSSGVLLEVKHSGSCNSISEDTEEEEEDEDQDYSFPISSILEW
Sequence of Focal adhesion kinase 1 (Homo sapiens) (Q05397 whole entry, looked up): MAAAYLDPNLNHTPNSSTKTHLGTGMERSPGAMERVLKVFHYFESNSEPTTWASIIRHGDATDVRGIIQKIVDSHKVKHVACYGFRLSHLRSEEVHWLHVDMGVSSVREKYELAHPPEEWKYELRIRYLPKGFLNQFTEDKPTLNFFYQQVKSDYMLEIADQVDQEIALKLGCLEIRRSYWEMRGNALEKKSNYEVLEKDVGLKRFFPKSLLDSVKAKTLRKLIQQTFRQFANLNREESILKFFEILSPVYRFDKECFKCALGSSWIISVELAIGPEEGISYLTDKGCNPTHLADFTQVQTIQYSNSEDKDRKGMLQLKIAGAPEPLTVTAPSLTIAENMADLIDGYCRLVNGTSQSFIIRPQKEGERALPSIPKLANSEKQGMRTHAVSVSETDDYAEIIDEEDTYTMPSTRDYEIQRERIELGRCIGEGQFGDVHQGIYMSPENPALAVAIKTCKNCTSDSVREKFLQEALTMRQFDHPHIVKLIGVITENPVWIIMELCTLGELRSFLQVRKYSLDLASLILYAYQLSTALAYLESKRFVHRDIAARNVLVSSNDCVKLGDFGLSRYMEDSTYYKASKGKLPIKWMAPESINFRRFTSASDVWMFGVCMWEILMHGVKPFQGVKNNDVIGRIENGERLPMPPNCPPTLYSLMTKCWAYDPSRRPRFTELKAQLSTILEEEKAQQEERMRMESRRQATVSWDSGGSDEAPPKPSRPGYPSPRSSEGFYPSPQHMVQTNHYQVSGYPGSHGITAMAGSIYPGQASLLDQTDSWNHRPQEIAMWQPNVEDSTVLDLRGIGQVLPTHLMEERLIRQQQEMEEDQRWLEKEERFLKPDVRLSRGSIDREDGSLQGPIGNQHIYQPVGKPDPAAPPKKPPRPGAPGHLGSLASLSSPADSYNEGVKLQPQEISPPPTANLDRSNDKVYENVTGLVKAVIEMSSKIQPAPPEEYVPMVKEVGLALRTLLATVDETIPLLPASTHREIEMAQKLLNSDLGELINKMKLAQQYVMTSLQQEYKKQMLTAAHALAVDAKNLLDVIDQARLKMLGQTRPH
Sequence of Luciferin 4-monooxygenase (Photinus pyralis) (P08659 whole entry, looked up): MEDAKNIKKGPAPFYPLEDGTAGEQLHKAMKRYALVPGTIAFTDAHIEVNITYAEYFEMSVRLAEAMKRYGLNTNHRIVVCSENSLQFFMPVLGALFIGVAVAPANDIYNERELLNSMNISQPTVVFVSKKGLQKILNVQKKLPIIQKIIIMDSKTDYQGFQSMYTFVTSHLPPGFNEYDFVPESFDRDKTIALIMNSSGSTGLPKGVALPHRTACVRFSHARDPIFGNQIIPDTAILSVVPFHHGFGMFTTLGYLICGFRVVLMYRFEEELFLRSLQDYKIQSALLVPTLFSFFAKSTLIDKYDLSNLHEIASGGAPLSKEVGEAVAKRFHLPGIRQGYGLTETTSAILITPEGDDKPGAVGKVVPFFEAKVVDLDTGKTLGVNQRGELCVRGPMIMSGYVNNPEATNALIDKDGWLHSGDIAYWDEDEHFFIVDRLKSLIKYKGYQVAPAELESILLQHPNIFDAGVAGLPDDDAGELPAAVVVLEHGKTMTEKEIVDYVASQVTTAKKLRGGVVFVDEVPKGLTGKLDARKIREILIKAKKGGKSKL
Sequence of Fibroblast growth factor 2 (Homo sapiens) (P09038 whole entry, looked up): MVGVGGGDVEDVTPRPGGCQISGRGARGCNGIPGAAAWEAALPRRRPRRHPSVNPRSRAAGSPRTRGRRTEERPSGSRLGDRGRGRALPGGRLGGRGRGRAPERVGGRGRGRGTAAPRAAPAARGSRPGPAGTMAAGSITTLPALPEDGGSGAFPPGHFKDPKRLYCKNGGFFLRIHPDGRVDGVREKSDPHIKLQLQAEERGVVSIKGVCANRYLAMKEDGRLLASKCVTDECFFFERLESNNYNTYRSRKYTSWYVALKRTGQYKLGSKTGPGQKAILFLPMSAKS
Sequence of Streptavidin (Streptomyces avidinii) (P22629 whole entry, looked up): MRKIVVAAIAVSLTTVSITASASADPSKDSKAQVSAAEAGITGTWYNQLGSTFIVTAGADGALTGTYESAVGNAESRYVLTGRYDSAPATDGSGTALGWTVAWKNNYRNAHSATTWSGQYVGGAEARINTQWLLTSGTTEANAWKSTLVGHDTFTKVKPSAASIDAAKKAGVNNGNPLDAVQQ
Sequence of Torsin-1A (Homo sapiens) (O14656 whole entry, looked up): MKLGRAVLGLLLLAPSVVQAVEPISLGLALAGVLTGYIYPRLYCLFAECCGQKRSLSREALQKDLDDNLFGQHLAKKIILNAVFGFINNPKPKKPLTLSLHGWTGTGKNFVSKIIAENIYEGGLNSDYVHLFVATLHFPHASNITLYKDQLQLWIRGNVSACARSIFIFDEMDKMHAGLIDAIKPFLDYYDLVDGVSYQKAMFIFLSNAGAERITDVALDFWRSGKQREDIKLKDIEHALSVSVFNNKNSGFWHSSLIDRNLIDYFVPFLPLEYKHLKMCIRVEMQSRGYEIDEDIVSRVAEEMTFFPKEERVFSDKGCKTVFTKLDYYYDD

| Structure (SMILES) | composite z-score [1] | composite z-score [2] | composite z-score [3] | composite z-score [4] | composite z-score [5] | composite z-score [6] | z-score [7] | composite z-score [8] | composite z-score [9] | z-score [10] | composite z-score [11] | z-score [12] | z-score [13] | z-score [14] | z-score [15] | composite z-score [16] | composite z-score [17] | composite z-score [18] | composite z-score [19] | composite z-score [20] |
| --- | --- | --- | --- | --- | --- | --- | --- | --- | --- | --- | --- | --- | --- | --- | --- | --- | --- | --- | --- | --- |
| O=C1c2ccccc2[C@](Cc2ccccc2I)(C(=O)NC2CC2)[C@H](c2ccc(CO)cc2)N1C1CCCCC1 | 2.63 | 1.24 | 0.548 | 0.806 | 1.27 | 1.09 | 2.01 | 0.593 | 0.993 | -0.912 (inactive) | 0.557 | -3.43 (inactive) | 0.214 (inactive) | 0.531 (inactive) | 0.424 (inactive) | 1.05 | 0.306 | 0.414 | 0.68 | 1.06 |
| COCCOC(=O)N1C(=O)[C@@]2(c3cc(C#CC4=CCCCC4)ccc31)[C@H](C(=O)N1CCc3cc(OC)c(OC)cc3C1)[C@H]1C(=O)O[C@H](c3ccccc3)[C@H](c3ccccc3)N1[C@@H]2c1ccc(OCCO)cc1 | 1.2 | 1.14 | 0.756 | 0.868 | 1.15 | 1.16 | -1.21 | 1.1 | 0.118 | -1.09 (inactive) | 0.538 | -0.571 (inactive) | -0.259 (inactive) | -0.475 (inactive) | -0.381 (inactive) | 0.665 | 0.0649 | 0.304 | 0.295 | 1.38 |
| COc1cc2c(cc1OC)CN(C(=O)[C@@H]1[C@H]3C(=O)O[C@H](c4ccccc4)[C@H](c4ccccc4)N3[C@H](c3ccc(O)cc3)[C@@]13C(=O)Nc1ccc(C#CC4(O)CCCCCC4)cc13)CC2 | 2.4 | 1.25 | 0.592 | 0.924 | 1.14 | 1.35 | -0.373 | 0.999 | 0.137 | -0.798 (inactive) | 0.382 | -0.292 (inactive) | -0.37 (inactive) | -0.168 (inactive) | -0.65 (inactive) | 1.06 | -0.287 | 0.287 | 0.787 | 1.91 |
| COc1ccc(CCNC(=O)[C@@H]2c3ccccc3C(=O)N(C3Cc4ccccc4C3)[C@H]2c2ccc(CO)cc2)cc1 | 1.12 | 0.655 | 1.02 | 0.92 | 0.25 | 0.0201 | 0.997 | -0.0376 | 0.645 | 0.672 (inactive) | -0.062 | -0.221 (inactive) | -0.17 (inactive) | -0.0888 (inactive) | -1.01 (inactive) | -0.217 | -0.0448 | 0.0114 | 0.067 | 0.13 |
| O=C1NC(=O)C2C1C=CC(C(O)C(c1ccccc1)c1ccccc1)N2Nc1ccc(Cl)cc1Cl (stereo not given) | -0.138 | 1.15 | 0.682 | 0.852 | 0.896 | -0.301 | -0.815 | -0.0329 | 0.587 | 0.231 (inactive) | 0.223 | -1.78 (inactive) | -0.548 (inactive) | -0.14 (inactive) | 0.253 (inactive) | 1.23 | 0.102 | -0.614 | -0.0412 | -0.566 |
| CC1(C)[C@@H]2CC(C(O)C3C=CC4C(=O)N(c5ccccc5)C(=O)C4N3Nc3ccccc3)=C[C@H]1C2 (stereo not given in full) | -0.21 | 0.598 | 1.13 | 0.153 | 0.955 | 0.329 | 1.01 | -0.409 | 0.241 | 0.486 (inactive) | 0.0836 | 0.355 (inactive) | -0.959 (inactive) | 1 (inactive) | 0.874 (inactive) | 0.595 | 0.571 | -0.37 | -0.233 | -0.385 |
| [N-]=[N+]=NCc1ccccc1C[C@]1(C(=O)N2CCOCC2)N=C(c2ccc(OCCCO)cc2)O[C@H]1c1ccccc1N=[N+]=[N-] | 0.595 | 1.23 | 0.0652 | 0.987 | 1.33 | 0.823 | 0.274 | 1.31 | 1.03 | -7.46 (inactive) | 0.774 | -5.5 (inactive) | -0.447 (inactive) | -0.0017 (inactive) | -1.86 (inactive) | 0.808 | 0.0179 | 1.49 | 1.44 | 1.02 |
| COC(=O)[C@@]1(Cc2ccc(OC)cc2)[C@H]2c3cc(C(=O)N4CCCC4)n(Cc4ccc(OC)c(OC)c4)c3C[C@H]2CN1C(=O)c1ccccc1 | 2.04 | 1.22 | 0.343 | 0.607 | 1.37 | 0.515 | 1.58 | 0.724 | 0.742 | 2.16 (inactive) | 0.753 | -2.2 (inactive) | -0.139 (inactive) | 0.959 (inactive) | -0.265 (inactive) | 2.03 | 0.955 | 0.201 | 0.695 | 0.464 |
| CCOC(=O)C1=CCC(c2ccccc2)N(S(=O)(=O)CC[Si](C)(C)C)C1 (stereo not given) | 0.149 | -0.401 | 0.384 | -0.325 | -0.172 | -0.617 | 3.06 | -0.503 | 0.0225 | 1.2 (inactive) | -0.386 | -4.87 (inactive) | -0.296 (inactive) | -0.322 (inactive) | 0.497 (inactive) | -0.192 | -0.363 | 1.04 | 0.673 | -0.302 |
